Laboratory results as given in PubChem BioAssay AID1159580 (chemical genetic matrix, 2015).
About 2,000 (36%) of roughly 5,500 compounds were called active. Roughly 18% stayed inconclusive and do not appear here. The list shows a part of the results. Unmarked numbers belong to inactive results. Rule as the data show it: active = normalized growth mostly below about 0.91 (no sharp cut-off); inconclusive = no clear call, values can overlap the other calls; inactive = mostly above about 0.92.

Assay: chemical genetic growth profiling, strain panel (AID 1159580);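 also: tested at 20 µM; growth read once vehicle control cultures reached saturation at 30 °C; 1 = growth at the plate median or of vehicle wells; lower values mean less growth of the strain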
Details: S. cerevisiae deletion strains, growth OD
[1] = locus YAL040C, strain CLN3, active compounds read low
[2] = locus YCL061C, strain MRC1 (second series), active compounds read low
[3] = locus YDR363W, strain ESC2, active compounds read low
[4] = locus YER002W, strain NOP16, active compounds read low
[5] = locus YMR263W, strain SAP30, active compounds read low
[6] = locus YNL175C, strain NOP13, active compounds read low
[7] = locus YNL197C, strain WHI3, active compounds read low
[8] = locus YNL224C, strain SQS1, active compounds read low
[9] = locus YNL322C, strain KRE1, active compounds read low
[10] = locus YOR083W, strain WHI5 (second series), active compounds read low

| Structure (SMILES) | normalized growth [1] | normalized growth [2] | normalized growth [3] | normalized growth [4] | normalized growth (locus YJR075W, strain HOC1, active compounds read low) | normalized growth [5] | normalized growth (locus YMR307W, strain GAS1, active compounds read low) | normalized growth [6] | normalized growth [7] | normalized growth [8] | normalized growth [9] | normalized growth [10] | normalized growth (locus YPL055C, strain LGE1, active compounds read low) | normalized growth (locus YAL013W, strain DEP1, active compounds read low) | normalized growth (locus YDR150W, strain NUM1, active compounds read low) | normalized growth (locus YPL241C, strain CIN2, active compounds read low) |
| --- | --- | --- | --- | --- | --- | --- | --- | --- | --- | --- | --- | --- | --- | --- | --- | --- |
| COc1cccc(-c2cc(=O)c3ccccc3o2)c1N | 0.905 | 1 | 1.04 | 1.02 | 0.992 | 0.997 | 0.992 | 0.922 | 0.937 | 0.907 (active) | 1.01 | 0.807 (active) | 1.01 |  |  |  |
| O=c1cc(N2CCOCC2)oc2c(-c3ccccc3)cccc12 | 0.996 | 1.01 | 0.995 | 1 |  | 0.992 |  | 0.996 | 0.991 | 0.999 | 1.01 | 0.986 |  | 1.03 | 0.992 | 0.998 |
